Shown are actives, neighbours in structure and some others; about 11% of the full set was active somewhere.
G9a inh: inhibitors of human histone lysine methyltransferase G9a; Q96KQ7; G9a H3K9 monomethylation, AlphaScreen, 2 h; Potency, µM (top dose mostly 102 µM), most hits filed as inhibitors; actives 8.8% (n = 350,000); further: nearly all actives have a fitted effect of over 75% in size
Target sequence (Q96KQ7 913-1193 limits assumed): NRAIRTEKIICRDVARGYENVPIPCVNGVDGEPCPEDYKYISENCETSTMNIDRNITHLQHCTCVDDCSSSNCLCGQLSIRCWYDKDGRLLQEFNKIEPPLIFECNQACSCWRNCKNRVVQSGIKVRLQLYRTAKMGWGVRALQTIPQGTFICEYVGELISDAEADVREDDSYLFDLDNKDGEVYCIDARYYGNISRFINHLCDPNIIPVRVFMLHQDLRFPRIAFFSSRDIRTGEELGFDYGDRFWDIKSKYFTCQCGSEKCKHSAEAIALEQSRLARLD
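Quantitative HTS format: methyltransferase activity on a biotin-tagged H3K9 peptide is measured by AlphaScreen, using a rabbit anti-monomethyl-H3K9 antibody with streptavidin donor and anti-IgG acceptor beads. Final levels are 20 nM enzyme, 500 nM peptide, 20 uM SAM; 2 h RT.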
Tau fluor cs: counter-screen for tau fibril formation inhibitors. actives 0.93% (n = 280,000). AID 1463. Potency, µM (series often up to 57.7 µM). tau K18 P301L Alexa594 fluorescence, heparin fibrillization; further: nearly all actives have a fitted effect of over 55% in size
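Human tau K18 P301L (15 uM unlabeled, 0.24 uM Alexa 594-labeled) in 100 mM sodium acetate pH 7 with 20 uM heparin, 6 hr at 37 C. ThT 30 uM added, 1 hr ambient; Alexa 594 FP and total fluorescence read at 555/632 nm.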
Sfp inh: Sfp phosphopantetheinyl transferase inhibition; AID 1490; actives 3.5% (n = 310,000); Q9F4F7; Potency, µM, usual class: inhibitors; Biochemical Sfp PPTase activity, qHTS;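 further: the enzyme is Sfp with the accession as filed and its product quenches rhodamine fluorescence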
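Fluorescence-quenching assay: 15 nM Sfp-PPTase preincubated 15 min at room temperature with compound, then 5 uM rhodamine-CoA and 12.5 uM BHQ-2-labelled YbbR peptide added. Fluorescence (ex 525/em 598 nm) read at start and after 30 min; difference gives rate.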
Tau FP inhib: tau fibrillization inhibition (FP); P10636; K18 P301L tau heparin fibrillization, Alexa594 FP, 6 h; Potency, µM (doses to about 57.7 µM), actives largely listed as inhibitors; actives 0.39% (n = 280,000); AID 1468; further: nearly all actives have a fitted effect of over 55% in size
Target sequence (P10636 561-689 P618L limits assumed): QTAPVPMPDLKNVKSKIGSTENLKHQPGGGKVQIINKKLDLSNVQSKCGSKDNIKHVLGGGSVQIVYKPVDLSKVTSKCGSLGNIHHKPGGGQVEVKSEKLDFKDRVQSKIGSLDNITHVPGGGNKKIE
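FP of Alexa 594-tau after heparin (20 uM) induction. Substrate: human K18 P301L, 15 uM unlabeled, 0.24 uM labeled. Buffer 100 mM sodium acetate pH 7. 6 hr, 37 C.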
Coupling enz: coupling enzyme interference in Giardia aldolase counter-screen | coupling enzyme system counterscreen, AmpLite Red fluorescence | actives 0.67% (n = 290,000) | activity change, negative = inhibition, % at 58.2 µM, hits read low; in the data active means activity change below about -30%
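Activity here indicates interference with the coupling reaction, not aldolase inhibition. Compounds at 57.5 uM final met coupling enzymes for 10 min at RT; substrate and AmpLite Red detection followed, with a 525/598 nm fluorescence read after 20 min.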
Tau fibril ThT: tau fibrillization inhibition (ThT binding). P10636. recombinant tau K18 P301L, heparin-induced fibrillization, ThT fluorescence. Potency, µM (highest dose often 57.4 µM), actives largely listed as inhibitors. actives 2.1% (n = 270,000). AID 1460; further: nearly all actives have a fitted effect of over 55% in size
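Using a mix of unlabeled (15 uM) and Alexa 594-labeled (0.24 uM) tau K18 P301L, heparin-triggered fibrillization over 6 hr at 37 C was scored by ThT fluorescence.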
A number is an active result; - = inactive; ? = inconclusive; . = no result shown; ! = not confirmed by another sample; [ ] = another dose, or the depositor's remark. Unless noted, the call rests on the fitted dose curve; in most records, active means well fitted curve in the direction sought with a large enough effect; inconclusive means small, poorly fitted or top-dose-only effect, or another doubt; inactive means no such curve, though single readings can be large; an effect the other way counts as inactive or inconclusive.

SMILES | G9a inh | Tau fluor cs | Sfp inh | Tau FP inhib | Coupling enz | Tau fibril ThT
CCNc1nc(NCC)nc(C(=O)OCCO)n1 | 40µM | - | - | - | - | -
CC1CCN(C(=O)CCS(=O)(=O)c2cc3c(cc2Cl)NC(=O)CO3)CC1 | ? | - | - | ? | - | -
CSc1ncc(-c2ccc(Cl)cc2)[nH]1 | 39.8µM | - | - | - | - | -
O=C(/C=C/c1ccc(Cl)c([N+](=O)[O-])c1)Nc1ccc(N2CCCC2)cc1 | ? | 17.8µM[quencher] | - | - | - | 0.891µM
CSCC[C@H](NC(=O)OC(C)(C)C)c1nnc(SCC=C(C)C)o1 | 50µM | - | - | - | - | -
CSCC[C@H](NC(=O)OC(C)(C)C)c1nnc(SCC(N)=O)o1 | - | - | - | - | - | -
CC(C)c1ccc(NC(=O)C2(C)Cc3ccccc3C(=O)O2)cc1 (stereo unspecified) | - | - | . | - | . | -
O=C(Nc1ccc(N2CCOCC2)cc1)Nc1cnsn1 | ? | - | 28µM | - | - | ?
CCOC(=O)c1c(N)sc(C(=O)OC)c1C | . | - | 56µM | - | - | ?
O=C(Nc1nnc(SCC(=O)N2CCCCC2)s1)C1CCCCC1 | 4µM | - | - | - | - | -
CC(Oc1ccccc1)C(=O)Nc1ccc(C(=O)OCc2cc(=O)n3nc(C(C)C)sc3n2)cc1 (stereo unspecified) | - | - | . | - | . | -
Cc1ccc(C(=O)N/C(=C\c2ccco2)C(=O)NCCN2CCOCC2)cc1 | - | . | - | . | - | .
OC(CN1CC=C(/C=C/c2ccc(Br)cc2)CC1)c1ccccc1 (stereo unspecified) | - | . | - | . | - | .
CCSc1ccc2c(c1)N(CCCN1CCN(C)CC1)c1ccccc1S2 | 14µM | . | - | . | - | .
O=C(N/N=C/c1cc(Br)c(Br)o1)c1cccnc1 | ? | - | 32µM | - | -55 | ?
CCCc1ccc(OC(C)c2nc(-c3ccc(-n4cccc4)cc3)no2)cc1 (stereo unspecified) | - | - | . | - | . | ?
O=C(CN1CCN(c2nc(-c3ccc(F)cc3)cs2)CC1)Nc1ccc2c(c1)OCO2 | 45µM | ? | - | - | - | ?
CCOC(=O)C1=C(C)N(c2ccc(OCC)cc2)C(=O)/C1=C\c1ccco1 | ? | - | 50µM | ? | - | 14µM
COC(=O)C1=C(CSc2nncn2C)NC(=O)NC1c1cc(C)ccc1C (stereo unspecified) | 22µM | - | - | - | - | -
O=C(Nc1ccccc1C(=O)O)c1ccccc1 | 50.1µM | - | - | - | - | -
Cc1n[nH]c(=S)n1-c1ccccc1 | . | - | - | - | - | -
COc1ccc(Cn2c(C)nc([N+](=O)[O-])c2SCC(=O)O)cc1[N+](=O)[O-] | - | - | - | - | - | -
Cc1csc(=Nc2cccnc2)n1Cc1ccco1 | - | - | - | - | - | -
O=C(Nc1ccccc1)c1ccc2ccccc2n1 | - | - | - | - | - | -
CC(=O)c1c2c3c(cccc3n(C)c1=O)C(=O)c1ccccc1-2 | 18µM | . | - | . | - | .
SMILES | G9a inh | Tau fluor cs | Sfp inh | Tau FP inhib | Coupling enz | Tau fibril ThT
O=C(NCC(c1ccco1)S(=O)(=O)c1ccc(Cl)cc1)c1ccc(C(F)(F)F)cc1 (stereo unspecified) | ? | - | . | - | . | -
CCCCn1c(N)c(N(CCOC)C(=O)c2ccc(S(=O)(=O)N3CCCCC3)cc2)c(=O)[nH]c1=O | - | . | . | . | . | .
N#Cc1c(NC(=O)CSc2ncc(-c3ccccc3)n2CC2CCCO2)sc2c1CCCC2 (stereo unspecified) | 11µM | - | - | - | - | -
O=C(CSc1ccc2c(c1)OCCO2)Nc1ccc(N2CCOCC2)cc1 | ? | - | - | - | - | ?
Nc1cccc2c1C(=O)N(C(=O)/C=C/c1cccc(Br)c1)C2=O | . | - | 7.1µM | ? | - | 25µM
COc1cccc(-c2coc3ccc(Br)cc3c2=O)c1 | . | - | - | - | - | ?
O=C1c2ccc([N+](=O)[O-])cc2S(=O)(=O)N1Cc1ccccc1 | 11µM | . | - | . | - | .
COc1cc(C(=O)NCC(=O)N/N=C/c2ccc(OC(=O)c3ccco3)cc2)cc(OC)c1OC | - | - | - | - | - | -
O=C(Nc1c(O)c2ccccc2oc1=O)c1cccc(F)c1 | - | - | . | - | . | -
CCN(CC)S(=O)(=O)c1ccc(NC2c3ccccc3C(=O)N2Cc2ccc3c(c2)OCO3)cc1 (stereo unspecified) | 40µM | ? | - | - | - | -
COc1ccc(CCNC(=O)CSc2ccc(NC(C)=O)cc2)cc1OC | - | . | - | . | - | .
Cc1c(Cl)c(C(=O)NNC(=S)Nc2ccccc2)nn1C | 3.5µM | - | - | - | - | -
CCCCn1c(N)c(N(CC(C)C)C(=O)c2c(-c3ccccc3)noc2C)c(=O)[nH]c1=O | - | . | . | . | . | .
CO[C@@H]1COC(=O)[C@H]2CCCN2C(=O)C/C=C\[C@@H](C)[C@H](OC)COC(=O)[C@H]2CCCN2C(=O)C/C=C\[C@H]1C | . | -[11.6 µM] | - | -[11.6 µM] | - | ?
Cn1ccc(/C=N/N=C2/NC(=O)CS2)n1 | 10µM | - | ? | - | - | .
CCc1ccc(N=C2NC(=O)/C(=C/c3ccc(OCC(=O)O)cc3)S2)cc1 | 50.1µM | . | - | . | - | .
O=C1CC(c2ccco2)CC(O)=C1C=Nc1ccc(Br)cc1 (stereo unspecified) | 14µM | - | 56µM | - | - | ?
O=C(Nc1ccc(-c2csc(Nc3cccc(C(F)(F)F)c3)n2)cc1)c1ccccc1 | - | 10µM[quencher] | - | - | - | ?
CCOc1ccc(Cl)cc1C(c1c(C)[nH][nH]c1=O)c1c(C)[nH][nH]c1=O | - | . | - | . | - | .
CN1CCN(C(CNC(=O)C(=O)Nc2ccccc2)c2ccc3c(c2)OCO3)CC1 (stereo unspecified) | - | - | . | - | . | -
O=[N+]([O-])c1ccc(-c2ccc(/C=N/c3c(-c4ccco4)nc4ccccn34)o2)cc1 | - | ? | - | - | - | 2.8µM
Cn1sc(=O)n(Cc2ccccc2)c1=O | . | . | 0.14µM | . | - | .
Cc1cccc2cc3c(N)c(C(=O)Nc4ccc(N5CCOCC5)cc4)sc3nc12 | ? | 11µM[quencher] | ? | - | - | 2.8µM
CCC(/C=C/C(C)C1CCC2C3CCC4=CC(=O)CC[C@@]4(C)C3CC[C@@]12C)C(C)C (stereo partly specified) | . | - | - | - | - | -
Cc1nc(SCc2ccc(O)c([N+](=O)[O-])c2)c([N+](=O)[O-])[nH]1 | . | - | 18µM | - | - | ?

Bioassay records as filed in PubChem.
